PubChem BioAssay AID624405 (Broad Institute, 2012)
Out of some 1,900 compounds screened, about 250 (13%) were called active. Not shown: some 4% with an inconclusive outcome. These entries were drawn from the full list. Entries with a potency or affinity are not part of this list. A number with no mark means an inactive call.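 How the source made its calls: active means fitted curve reaches 40% rescue activity at or below the top valid dose, in every test run; inconclusive means test runs disagree, some active and some inactive; inactive means every run misses the threshold or moves the wrong way.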

Experiment: rescue of simvastatin-induced ATP loss – cell-based, C2C12 myotubes, ATP luminescence, cherry pick, dose response (AID 624405);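 further: myotubes are challenged with simvastatin at 10 µM to lower ATP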
Conditions: 48 h, scaled: DMSO wells 0, geranylgeraniol wells 100; series mostly up to 19.5 µM; rescue activity (ATP increase): at the top concentration

SMILES | rescue activity (ATP increase)
COc1ccc(S(=O)(=O)Nc2ccc3c(c2)CC(=O)N([C@H](C)CO)C[C@@H](C)[C@@H](CN(C)Cc2ccc(Cl)c(Cl)c2)O3)cc1 | 36.8%
CC(C)NC(=O)Nc1ccc2c(c1)C(=O)N([C@H](C)CO)C[C@@H](C)[C@H](CN(C)C(=O)C1CCCCC1)OCCCC[C@@H](C)O2 | 2.97%
C[C@@H]1CN([C@@H](C)CO)C(=O)Cc2cc(NS(=O)(=O)c3cn(C)cn3)ccc2O[C@@H]1CN(C)Cc1ccc(Cl)c(Cl)c1 | 18.7% [at 21 µM]
C[C@H]1CN([C@@H](C)CO)C(=O)Cc2cc(NS(=O)(=O)c3cn(C)cn3)ccc2O[C@@H]1CN(C)Cc1ccc(Cl)c(Cl)c1 | 12.7%
C[C@@H]1CN([C@@H](C)CO)C(=O)Cc2cc(NS(=O)(=O)c3cn(C)cn3)ccc2O[C@H]1CN(C)Cc1ccc(Cl)c(Cl)c1 | 4.02%
C[C@@H]1CN([C@H](C)CO)C(=O)Cc2cc(NS(=O)(=O)c3cn(C)cn3)ccc2O[C@H]1CN(C)Cc1ccc(Cl)c(Cl)c1 | 12.2% [at 21 µM]
COc1ccc(CCNC2CCN(C)CC2)cc1OC | 0.107%
Cc1[nH]c2ccccc2c(=O)c1SC(F)(F)C(F)C(F)(F)F (stereo not given) | -8.66%
Cc1ccc(CC2CC(=O)N(CCc3ccc4c(c3)OCO4)C2=O)cc1 (stereo not given) | 15.4%
COc1ccc(NC(=O)N(C)C[C@H]2Oc3ccc(NC(=O)Cn4cnnn4)cc3C(=O)N([C@H](C)CO)C[C@H]2C)cc1 | 2.03%
C[C@@H]1CN([C@H](C)CO)C(=O)Cc2cc(NC(=O)Cc3cn(C)c4ccccc34)ccc2O[C@H]1CN(C)Cc1ccc(C(F)(F)F)cc1 | -17.1%
COc1cc2c3c(c1)C1(C(=O)N3C(C)(C)C=C2C)C(C#N)=C(N)Oc2cc(C)oc(=O)c21 (stereo not given) | 16%
COc1ccc(CCN2C(=O)C3C(C2=O)C2C=CC3C23CC3)cc1OC (stereo not given) | -29.4%
C[C@@H]1CCCCO[C@@H](CN(C)Cc2ccc(Cl)c(Cl)c2)[C@@H](C)CN([C@H](C)CO)C(=O)c2cc(NC(=O)Cc3ccccc3)ccc2O1 | 18% [at 21 µM]
COc1ccc(-n2c(SCC(=O)Nc3ccc4c(c3)OCO4)nc3ccccc3c2=O)cc1 | 45.4%
Cc1ccc(CSCC(=O)Nc2ccc3c(c2)OCO3)cc1 | -21.8%
C[C@@H]1CN([C@H](C)CO)C(=O)c2cccc(NC(=O)Nc3ccc(F)cc3)c2O[C@H]1CN(C)Cc1ccccc1 | 1.81%
Cc1ccc(C(C(=O)NC2CCCC2)N(Cc2cccs2)C(=O)CNC(=O)c2cccs2)o1 (stereo not given) | 3.04%
O=C(NC1CCCC1)C(c1ccsc1)N(Cc1ccco1)C(=O)Cc1cccs1 (stereo not given) | 7.96%
Cc1ccc(S(=O)(=O)N(C)C[C@@H]2Oc3ncc(C#Cc4cccc(F)c4)cc3C(=O)N([C@H](C)CO)C[C@@H]2C)cc1 | 25.8%
C[C@@H]1CCCCO[C@@H](CN(C)C(=O)Nc2cccc3ccccc23)[C@@H](C)CN([C@H](C)CO)C(=O)c2cc(NS(=O)(=O)c3ccc(Cl)cc3)ccc2O1 | 9.86% [at 21 µM]
COc1cccc(-c2cnc3c(c2)C(=O)N([C@H](C)CO)C[C@H](C)[C@H](CN(C)Cc2ccccc2)O3)c1 | 17.4%
C[C@H]1CN([C@@H](C)CO)C(=O)c2cc(C#Cc3cccc(F)c3)cnc2O[C@@H]1CN(C)C(=O)C1CCCCC1 | 24.4%
C[C@H](CO)N1C[C@H](C)[C@H](CN(C)C(=O)Nc2ccc3c(c2)OCO3)Oc2ncc(C#Cc3ccc(F)cc3)cc2C1=O | 8.89%
CC(C)CC#Cc1cnc2c(c1)C(=O)N([C@H](C)CO)C[C@@H](C)[C@H](CN(C)C(=O)Cc1ccccc1)O2 | 11.1%

SMILES | rescue activity (ATP increase)
C[C@H](CO)N1C[C@H](C)[C@H](CN(C)C(=O)Nc2cccc3ccccc23)Oc2ncc(C#Cc3ccc(C(F)(F)F)cc3)cc2C1=O | 8.24% [at 21 µM]
C[C@H](CO)N1C[C@H](C)[C@@H](CN(C)CC2CCCC2)Oc2ncc(C#Cc3ccncc3)cc2C1=O | 31.5% [at 18 µM]
CC(C)CC#Cc1cnc2c(c1)C(=O)N([C@@H](C)CO)C[C@@H](C)[C@H](CN(C)C(=O)Cc1ccccc1)O2 | -4.83%
COc1ccc(C#Cc2cnc3c(c2)C(=O)N([C@H](C)CO)C[C@H](C)[C@H](CN(C)Cc2cccc(C(F)(F)F)c2)O3)cc1OC | 20.9%
Cc1cc2c(cc1C)/C(=C\C(N)=O)NC(C)(C)C2 | -8.58%
COc1cc(C(N)=O)ccc1OCc1ccccc1 | 8.22%
CCN(CC)C(=O)CSc1nnc([C@H](CCSC)NC(=O)OC(C)(C)C)o1 | -9.94%
O=C(NCc1ccccc1)Oc1cccc(Cl)c1 | 26.1%
Cc1cc(NC(=O)c2ccc(Cl)c(S(=O)(=O)N3CCOCC3)c2)no1 | -10.7%
C[C@H]1CN([C@@H](C)CO)C(=O)c2cc(NS(=O)(=O)c3ccc(F)cc3)ccc2O[C@H]1CN(C)Cc1ccc(-c2ccccc2)cc1 | 5.05%
CN1C[C@@H]2[C@H](c3ccccc31)[C@@H](CO)N2Cc1ccccc1 | 21.2% [at 21 µM]
C[C@@H]1CN([C@@H](C)CO)C(=O)c2cc(NC(=O)c3ccccc3)ccc2O[C@@H](C)CCCCO[C@H]1CN(C)C(=O)CCCN(C)C | 4.85%
C[C@H]1CCCCO[C@H](CN(C)C(=O)Nc2cccc3ccccc23)[C@@H](C)CN([C@@H](C)CO)C(=O)c2cc(NS(=O)(=O)c3ccc(Cl)cc3)ccc2O1 | -11.2%
C[C@@H]1CN([C@H](C)CO)C(=O)c2cc(NC(=O)Nc3ccc(F)cc3)ccc2O[C@@H](C)CCCCO[C@H]1CN(C)S(=O)(=O)c1cccs1 | 7.63%
CS(=O)(=O)N(CC(=O)NCc1ccccc1)C1CCCCC1 | 0.866%
O=C(CN1CCN(c2ccccn2)CC1)NCCc1ccccc1 | 4.85%
CSc1cc(-c2ccc(Cl)cc2)c(C(=O)NC(C)C)s1 | 4.58%
COc1ccc(NC(=O)Nc2cccc3c2O[C@@H](CN(C)Cc2ccc(Oc4ccccc4)cc2)[C@@H](C)CN([C@@H](C)CO)C3=O)cc1 | -0.035%
Cc1noc(C)c1NC(=O)Nc1cccc2c1O[C@H](CN(C)Cc1ccc(-c3ccccc3)cc1)[C@@H](C)CN([C@@H](C)CO)C2=O | -5.23%
COc1ccc(NC(=O)Nc2cccc3c2O[C@@H](CN(C)Cc2ccc(Oc4ccccc4)cc2)[C@@H](C)CN([C@H](C)CO)C3=O)cc1 | -21% [at 21 µM]
Cc1noc(C)c1NC(=O)Nc1cccc2c1O[C@@H](CN(C)Cc1ccc(-c3ccccc3)cc1)[C@H](C)CN([C@@H](C)CO)C2=O | 8.68%
C[C@@H]1CN([C@@H](C)CO)C(=O)c2cc(C#CC3CCCCC3)cnc2O[C@@H]1CN(C)C(=O)C1CCCCC1 | -4.43%
CSc1nncn1/N=C/c1ccc2c(c1)OCO2 | -1.45%
COc1cccc(-c2cnc3c(c2)C(=O)N([C@H](C)CO)C[C@H](C)[C@H](CN(C)C(=O)Nc2cccc4ccccc24)O3)c1 | 9.55%
COc1cc(C(=O)Oc2cccc(C)c2)cc(OC)c1OC | -10.8%

SMILES | rescue activity (ATP increase)
Cc1ccc(S(=O)(=O)N2CCCSCC2)cc1 | 10.4%
O=C(c1cccs1)N1CCN(C2CCN(Cc3ccccc3)CC2)CC1 | -9.46%
COc1ccc(CN2CCN(C(=O)c3cccs3)CC2)cc1Br | 28.6%
COc1cc(S(=O)(=O)N2CCN(C(=O)c3ccccc3F)CC2)c(OC)cc1NC(C)=O | 0.236%
Cc1noc(N)c1C(=O)Nc1ccc(F)c(Cl)c1 | 1.69%
Cc1nnc(Sc2nc3c(c(=O)n(C)c(=O)n3C)n2Cc2ccccc2Cl)s1 | -13.5%
O=C1CCCC2=C1C(c1cccs1)Nc1ccc3ncccc3c12 (stereo not given) | 24.9%
CCCSc1nnc(CN2CCOCC2)n1C | -4.41%
CCCNC(=O)C(=O)c1cccn1-c1ccsc1C(=O)OC | -13.7%
CCOC(=O)c1ccc(NC(=O)N2CCCCC2)cc1 | -33.5%
C[C@H](CO)N1C[C@H](C)[C@H](CN(C)C(=O)Nc2ccc3c(c2)OCO3)OCCCC[C@H](C)Oc2ccc(NS(=O)(=O)c3ccc(F)cc3)cc2C1=O | 36.7%
Cc1ccc(CN2CCC(C(=O)NCCC(C)C)CC2)o1 | -12.4%
Cc1ccc(S(=O)(=O)N(C)C[C@@H]2Oc3c(NC(=O)Nc4ccccc4)cccc3C(=O)N([C@@H](C)CO)C[C@H]2C)cc1 | -16%
Cc1ccc(S(=O)(=O)N(C)C[C@H]2Oc3c(NC(=O)Nc4ccccc4)cccc3C(=O)N([C@@H](C)CO)C[C@@H]2C)cc1 | 14.2%
Cc1ccc(S(=O)(=O)N(C)C[C@H]2Oc3c(NC(=O)Nc4ccccc4)cccc3C(=O)N([C@H](C)CO)C[C@@H]2C)cc1 | -0.949%
COc1ccc(S(=O)(=O)Nc2cccc3c2O[C@@H](CN(C)C(=O)Nc2ccc(F)cc2)[C@@H](C)CN([C@H](C)CO)C3=O)cc1 | 13.7%
COc1ccc(S(=O)(=O)Nc2cccc3c2O[C@H](CN(C)C(=O)Nc2ccc(F)cc2)[C@@H](C)CN([C@H](C)CO)C3=O)cc1 | 28.7%
COc1ccc(S(=O)(=O)Nc2cccc3c2O[C@@H](CN(C)C(=O)Nc2ccc(F)cc2)[C@@H](C)CN([C@@H](C)CO)C3=O)cc1 | 8.52%
CN1C(=O)c2cc(NC(=O)c3ccc(F)c(F)c3)ccc2OC[C@H]2O[C@@H](CC(=O)Nc3ccc4c(c3)COC4)CC[C@@H]21 | 26% [at 10 µM]
CCSc1nc2sc3c(c2c(=O)n1-c1ccc(OC)cc1)CCN(C)C3 | 40.1%
COCCNC(=O)c1nn(-c2cc(OC)cc(OC)c2)c(=O)c2ccccc12 | 0.939%
COc1ccc(S(=O)(=O)N(CC(C)C)CC(C)C)c2cccnc12 | 9.83%
Cc1cccc(NC(=O)COc2ccc3oc4c(c3c2)CCCC4)n1 | 31.6%
CO[C@H]1CC[C@@H]2CCOc3ccc(C#N)cc3C(=O)N(C)C[C@@H](OC)[C@@H](C)C(=O)N(C)C[C@H]1O2 | 40.2%
C[C@@H]1CN([C@H](C)CO)C(=O)c2cc(NS(=O)(=O)c3cccs3)ccc2O[C@@H](C)CCCCO[C@@H]1CN(C)Cc1ccc(C(F)(F)F)cc1 | -13.6%
